Test results taken from PubChem BioAssay AID1159580 (chemical genetic matrix, 2015).
Hit rate of the full screen: of about 5,500 compounds, about 2,000 (36%) were called active. Roughly 18% stayed inconclusive and do not appear here. Cut-off read from the data, not from the text of the source: active = normalized growth mostly below about 0.91 (no sharp cut-off); inconclusive = no clear call, values can overlap the other calls; inactive = mostly above about 0.92. The list shows a part of the results.

Assay: chemical genetic growth profiling, strain panel (AID 1159580);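 note: tested at 20 µM; growth read once vehicle control cultures reached saturation at 30 °C; 1 = growth at the plate median or of vehicle wells; lower values mean less growth of the strain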
Conditions: growth OD

Measured: normalized growth

CN1C(CC(=O)c2ccccc2)CCCC1CC(O)c1ccccc1 (configuration not stated)
inactive: S. cerevisiae deletion strains, locus YJR075W, strain HOC1, hits give low values 0.998 | S. cerevisiae deletion strains, locus YKL009W, strain mrt4, hits give low values 0.994 | S. cerevisiae deletion strains, locus YKL068W, hits give low values 0.994 | S. cerevisiae deletion strains, locus YKL085W, strain MDH1 (second series), hits give low values 0.989 | S. cerevisiae deletion strains, locus YKL085W, strain MDH1, hits give low values 0.989 | S. cerevisiae deletion strains, locus YKL160W, strain elf1, hits give low values 1 | S. cerevisiae deletion strains, locus YKL190W, strain CNB1, hits give low values 1.01 | S. cerevisiae deletion strains, locus YKR001C, strain vps1, hits give low values 1 | S. cerevisiae deletion strains, locus YKR026C, strain gcn3, hits give low values 0.977 | S. cerevisiae deletion strains, locus YKR091W, strain srl3, hits give low values 0.975 | S. cerevisiae deletion strains, locus YLL001W, strain dnm1, hits give low values 0.967 | S. cerevisiae deletion strains, locus YLL026W, hits give low values 0.98 | S. cerevisiae deletion strains, locus YLL041C, strain sdh2, hits give low values 0.982 | S. cerevisiae deletion strains, locus YLR027C, strain aat2, hits give low values 0.965 | S. cerevisiae deletion strains, locus YLR039C, strain RIC1, hits give low values 1.04 | S. cerevisiae deletion strains, locus YLR058C, strain SHM2, hits give low values 1.01 | S. cerevisiae deletion strains, locus YLR102C, strain apc9, hits give low values 0.983 | S. cerevisiae deletion strains, locus YLR113W, strain HOG1, hits give low values 0.984 | S. cerevisiae deletion strains, locus YLR221C, strain rsa3, hits give low values 0.99 | S. cerevisiae deletion strains, locus YLR258W, strain gsy2, hits give low values 0.983 | S. cerevisiae deletion strains, locus YLR262C, strain YPT6 (second series), hits give low values 0.909 | S. cerevisiae deletion strains, locus YLR262C, strain YPT6, hits give low values 1.06 | S. cerevisiae deletion strains, locus YLR268W, strain sec22, hits give low values 0.928 | S. cerevisiae deletion strains, locus YLR320W, strain mms22, hits give low values 0.979 | S. cerevisiae deletion strains, locus YLR330W, strain CHS5, hits give low values 1 | S. cerevisiae deletion strains, locus YLR342W, strain FKS1 (second series), hits give low values 1.03 | S. cerevisiae deletion strains, locus YLR342W, strain FKS1, hits give low values 0.966 | S. cerevisiae deletion strains, locus YLR357W, strain rsc2, hits give low values 0.967 | S. cerevisiae deletion strains, locus YLR370C, strain arc18, hits give low values 0.962 | S. cerevisiae deletion strains, locus YLR371W, strain rom2, hits give low values 0.984 | S. cerevisiae deletion strains, locus YLR384C, strain iki3, hits give low values 0.974 | S. cerevisiae deletion strains, locus YLR418C, strain cdc73, hits give low values 0.957 | S. cerevisiae deletion strains, locus YML016C, strain PPZ1, hits give low values 1.01 | S. cerevisiae deletion strains, locus YML032C, strain rad52, hits give low values 0.973 | S. cerevisiae deletion strains, locus YML120C, strain ndi1, hits give low values 0.977 | S. cerevisiae deletion strains, locus YML124C, strain tub3, hits give low values 0.988 | S. cerevisiae deletion strains, locus YMR058W, strain fet3, hits give low values 0.969 | S. cerevisiae deletion strains, locus YMR078C, strain ctf18, hits give low values 0.991 | S. cerevisiae deletion strains, locus YMR125W, strain sto1, hits give low values 0.951 | S. cerevisiae deletion strains, locus YMR129W, hits give low values 0.976 | S. cerevisiae deletion strains, locus YMR205C, strain PFK2, hits give low values 0.971 | S. cerevisiae deletion strains, locus YMR223W, strain ubp8, hits give low values 0.993 | S. cerevisiae deletion strains, locus YMR231W, strain pep5, hits give low values 0.987 | S. cerevisiae deletion strains, locus YMR263W, strain SAP30, hits give low values 1.01 | S. cerevisiae deletion strains, locus YMR307W, strain GAS1, hits give low values 1.08 | S. cerevisiae deletion strains, locus YNL067W, strain RPL9B, hits give low values 0.986 | S. cerevisiae deletion strains, locus YNL071W, strain lat1, hits give low values 0.975 | S. cerevisiae deletion strains, locus YNL128W, strain TEP1, hits give low values 1.01 | S. cerevisiae deletion strains, locus YNL153C, strain GIM3, hits give low values 0.988 | S. cerevisiae deletion strains, locus YNL183C, strain NPR1, hits give low values 0.924 | S. cerevisiae deletion strains, locus YNL209W, strain ssb2, hits give low values 0.981 | S. cerevisiae deletion strains, locus YNL233W, strain BNI4, hits give low values 0.994 | S. cerevisiae deletion strains, locus YNL248C, strain rpa49, hits give low values 1.01 | S. cerevisiae deletion strains, locus YNL250W, strain rad50, hits give low values 0.981 | S. cerevisiae deletion strains, locus YNL271C, strain bni1, hits give low values 0.984 | S. cerevisiae deletion strains, locus YNL298W, strain CLA4, hits give low values 0.98 | S. cerevisiae deletion strains, locus YNL307C, strain MCK1, hits give low values 0.992 | S. cerevisiae deletion strains, locus YNL322C, strain KRE1 (second series), hits give low values 0.985 | S. cerevisiae deletion strains, locus YNL322C, strain KRE1, hits give low values 1.01 | S. cerevisiae deletion strains, locus YNR049C, strain mso1, hits give low values 0.973 | S. cerevisiae deletion strains, locus YNR052C, strain pop2, hits give low values 0.99 | S. cerevisiae deletion strains, locus YOL006C, strain TOP1, hits give low values 0.939 | S. cerevisiae deletion strains, locus YOL012C, strain htz1 0.951 | S. cerevisiae deletion strains, locus YOL147C, strain pex11, hits give low values 0.991 | S. cerevisiae deletion strains, locus YOR001W, strain rrp6, hits give low values 0.997 | S. cerevisiae deletion strains, locus YOR061W, strain CKA2, hits give low values 1.02 | S. cerevisiae deletion strains, locus YOR069W, strain VPS5, hits give low values 1.01 | S. cerevisiae deletion strains, locus YOR070C, strain gyp1, hits give low values 0.971 | S. cerevisiae deletion strains, locus YOR080W, strain dia2, hits give low values 0.988 | S. cerevisiae deletion strains, locus YOR083W, strain WHI5, hits give low values 1.01 | S. cerevisiae deletion strains, locus YOR106W, strain vam3, hits give low values 1 | S. cerevisiae deletion strains, locus YOR136W, strain idh2, hits give low values 0.993 | S. cerevisiae deletion strains, locus YOR144C, strain elg1, hits give low values 0.993 | S. cerevisiae deletion strains, locus YOR184W, strain ser1, hits give low values 0.988 | S. cerevisiae deletion strains, locus YOR231W, strain MKK1, hits give low values 0.978 | S. cerevisiae deletion strains, locus YOR265W, strain rbl2, hits give low values 0.973 | S. cerevisiae deletion strains, locus YOR270C, strain vph1, hits give low values 0.917 | S. cerevisiae deletion strains, locus YOR290C, strain snf2, hits give low values 0.951 | S. cerevisiae deletion strains, locus YOR316C, strain cot1, hits give low values 0.99 | S. cerevisiae deletion strains, locus YPL051W, strain arl3, hits give low values 0.998 | S. cerevisiae deletion strains, locus YPL055C, strain LGE1, hits give low values 1.01 | S. cerevisiae deletion strains, locus YPL078C, strain atp4, hits give low values 0.991 | S. cerevisiae deletion strains, locus YPL106C, strain sse1, hits give low values 0.954 | S. cerevisiae deletion strains, locus YPL240C, strain hsp82, hits give low values 0.998 | S. cerevisiae deletion strains, locus YPL241C, strain CIN2, hits give low values 1.01 | S. cerevisiae deletion strains, locus YPL256C, strain CLN2, hits give low values 0.938 | S. cerevisiae deletion strains, locus YPR119W, strain clb2, hits give low values 0.992 | S. cerevisiae deletion strains, locus YPR141C, strain kar3, hits give low values 0.992 | S. cerevisiae deletion strains, locus YPR163C, strain tif3, hits give low values 0.981 | S. cerevisiae deletion strains, locus YPR167C, strain met16, hits give low values 0.997 | S. cerevisiae deletion strains, strain wtn01, hits give low values 0.954 | S. cerevisiae strains, strain wild type, hits give low values 1.01
